# Source: the supplement of paper PMC6555819
# System: VDR:RXRa (NR concentration 270 nM, RXRa partner concentration 90 nM)
# Experiment: PBM binding z-score (relative to random genomic background probes); higher = stronger binding; sequences stand for … in GC…GCGATTGACAGCGTAGAATGAAGG
# Experimental: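 Protein-binding microarray (Agilent 4x180K custom design, double-stranded 60-nt probes: 5' GC cap, 34-nt variable region, 24-nt constant primer region; full probe sequence given). Purified or IVT nuclear receptor:RXRα heterodimers (3:1 NR:RXRα, mostly 270:90 nM) or homodimers were incubated for 1 h in PBS with 2% milk and no ligand, then detected with Alexa488 antibodies. Fluorescence from o1-orientation probes (~5 replicates averaged) was converted to z-scores against 500 random hg19 background probes. Variable regions are seed direct-repeat (DR0–DR5) sites, all their single-nucleotide variants and half-site ablations.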
row,Sequence,PBM binding z-score
1,CGAACTAGGACAAGGACAGTGAATCTCCGCACGC,-0.159
2,CCGAGTGGGGCAAGGTTACCATAACGCACAGCCA,0.482
3,CCTCGGAGGACAACAGGAGGTCCGAGCTGCCAGA,-0.665
4,AGAACGAGGGCAATGAGTTGATTGCACGGGTGGC,5.07
5,GCTGCTAGCTCAACTGATGGTCAGCTAAAGCTCG,-0.797
6,CCGACTGGGGCAAGGGTACCATAACGCACAGCCA,-0.346
7,TCTAGTTGGTCACAGAGGTCACACACGACGGGTA,6.44
8,CTACCAAGGTGAACAAGGTCGTTCATTACTATTC,6.53
9,CTCGAAAGGTCCGTTGAGGTGAGTATACGGATAA,0.243
10,CCTTACGGGACACGAGGTTATAGCACGACGAGCG,0.648
11,CCGACTGGGGCATAAGGTTACCTTAAGCCAGCCC,0.0606
12,GCTCGGAGGACAAGGTCAGAACTTTGTCCGTAGA,1.37
13,TCGTGTAGGTTAGGGGCATTCAGAATGGCGTCGA,0.914
14,AGTCAAAGATCATCTAGGTAACGTAAGATATGCT,0.0146
15,AGTCAAAGTTCGGGACGAGGTAACGTAAAGCACG,0.784
16,ACTCGGAGTACAAAGGTCAGAGCTACGCCAGTGA,3.59
17,TCAGACAGGTGAAGATAACTCAGGTACGCAGTCG,0.709
18,TCTTGTAGATCAAAGGTTAGGAAAGCCGAAGCCT,0.697
19,AGTTAAAGTTCACTAGGTAACGTAAGATTCAGCT,3.64
20,TCTGCTAGGTCAGTTGGTCATCTAACGAGCTGCC,0.463

row,Sequence,PBM binding z-score
1,GCTATTAGTTGAAAGGGCAGCCGAATGATTCTCG,0.0527
2,CGAACGAGGGCATGAATTGATAGCAAATGCCGAT,0.33
3,GCTGCTGGGTCAACTGATGGTCAGCTAAAGCTCG,1.82
4,TCTTGTAGATCAGCAGGTTAAGTAAGCTGGCCAA,0.413
5,TCATATAGGTAATACAGGTGAAATTCGGCATCTA,1.12
6,TCTTTTAGATCAATAGAGGTTAAGAAAGTGCGCT,2.22
7,TCTAGCAGGCCAGAGGGTCGCTCAAGAGGTACGG,-0.181
8,GTACCAAGGTGAATAGGTAGTTGATGAGTAGGCG,-0.15
9,ATCTCTAGGTAACCAAGTTCAGTGCATGCCGAAC,4.21
10,GCGAGTTGGTCAGTAAAAGGTCACACACCGGTCG,4.33
11,CGTCCAAGGTCAGCAGGTCAGTGACAGCGACGTG,4.1
12,AGAATGAGGTTATTAAGAACAGGGAATTGCGGTC,1.83
13,CGTTACGGGTCACTGACAGGTTATAGCATTTGGA,3.87
14,TCTTATAGGTAAAGGTGAAAGTCGAACGATATGA,1.25
15,AGTCAAAGTTCACTAGGTAACGTAGGATTCAGCT,3.71
16,TCTGCTCGGTCAGTTGGTCAGCTAACGAGCTGCC,-0.549
17,GCTGCTAGGTCAGGTGGGTCAGCTAACGGGTACG,2.75
18,ACAGACAGGTGAGTAAAGGTAACTCAGCTGGACG,-0.139
19,ACTAGCAGGCCGAGGGTCACTCAAGATTAGTCCG,1.52
20,CTACCTAGGTGAACAAGGTCGTTGATTACTATTC,5.37
